# Shown are actives, neighbours in structure and some others; about 2.8% of the full set was active somewhere.
# PAFAH1B3 inh = blocks human PAF acetylhydrolase 1B catalytic subunit 3. 0.28% of 340,000 active. inhibition, % at 3.39 µM. Q15102. recombinant PAFAH1B3, FP-rhodamine probe, fluorescence polarization;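 active means inhibition above the screen-wide average of all tested compounds plus 3 SD, cut at about 25% in these data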;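 further: 0% = enzyme with DMSO only and 100% = wells lacking PAFAH1B3 protein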
# Target sequence (Q15102 whole entry, looked up): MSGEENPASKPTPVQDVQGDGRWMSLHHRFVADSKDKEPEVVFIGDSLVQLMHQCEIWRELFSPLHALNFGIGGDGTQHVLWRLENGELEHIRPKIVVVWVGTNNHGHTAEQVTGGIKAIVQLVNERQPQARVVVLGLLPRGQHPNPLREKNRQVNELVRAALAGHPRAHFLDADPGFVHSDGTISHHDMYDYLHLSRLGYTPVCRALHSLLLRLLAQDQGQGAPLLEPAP
# Fam108B inh = blocks mouse Fam108B hydrolase in RBBP9 counter-screen; recombinant Fam108B, FP-Rh probe fluorescence polarization; 0.33% of 300,000 active; inhibition, % at 9.51 µM;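 active means inhibition above the screen mean inhibition plus 3 SD, computed separately per campaign, cut at about 18% in these data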;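 further: inhibitors lower polarization as less probe binds the enzyme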
# PAFAH1B2 inh = PAFAH1B2 (human) inhibition; P68402; recombinant PAFAH1B2, FP-rhodamine activity probe, fluorescence polarization; inhibition, % at 3.39 µM; 1.2% of 340,000 active; AID 492953;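 active means inhibition above the mean of all tested compounds plus 3 SD, cut at about 24% in these data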;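 further: 0% = enzyme with DMSO and 100% = wells lacking PAFAH1B2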
# Target sequence (P68402 whole entry, looked up): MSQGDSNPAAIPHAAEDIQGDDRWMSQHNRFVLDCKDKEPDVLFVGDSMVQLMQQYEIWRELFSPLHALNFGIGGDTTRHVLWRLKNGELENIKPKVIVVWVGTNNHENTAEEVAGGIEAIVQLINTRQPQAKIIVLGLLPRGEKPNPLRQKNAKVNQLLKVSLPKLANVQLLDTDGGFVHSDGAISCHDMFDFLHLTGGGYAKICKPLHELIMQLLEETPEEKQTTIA
# PAFAH2 inh = PAFAH2 (human) inhibition | recombinant PAFAH2, FP-rhodamine activity probe, fluorescence polarization | inhibition, % at 3.39 µM | 0.99% of 340,000 active;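 active means inhibition above the mean over all tested compounds plus 3 SD, cut at about 30% in these data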;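 further: inhibitors block probe labeling of enzyme so polarization drops; 0% = enzyme with DMSO and 100% = wells lacking PAFAH2 protein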
# pPAFAH inh = pPAFAH (human) enzyme inhibition | Q13093 | recombinant pPAFAH, FP-rhodamine probe fluorescence polarization | inhibition, % at 3.39 µM | 1.5% of 330,000 active | AID 463082;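 active means inhibition above the mean inhibition across the screen plus 3 SD, cut at about 25% in these data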;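 further: inhibitors block binding of the rhodamine activity-based probe so polarization drops; 0% = enzyme with DMSO and 100% = wells lacking pPAFAH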
# PME-1 inh = PME-1 (human) inhibition. recombinant PME-1, FP-Rh probe fluorescence polarization. Q9Y570. 0.53% of 320,000 active. inhibition, % at 5.9 µM;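 active means inhibition above the campaign mean of all compounds plus 3 SD, cut at about 26% in these data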;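 further: competitive labeling of PME-1 active site by serine hydrolase directed probe; 0% = PME-1 with DMSO and 100% = wells lacking PME-1 enzyme; inhibitors block probe labeling so polarization falls and inhibition rises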
# The depositor's hits bear a star; · = no result shown.
SMILES,PAFAH1B3 inh,Fam108B inh,PAFAH1B2 inh,PAFAH2 inh,pPAFAH inh,PME-1 inh
CCOC(=O)C1OC1(c1ccccc1)c1ccccc1 (centres undefined),3.5,·,-1.8,-1.2,·,·
CCC(=O)N1CCN(c2ccc(NC(=S)NC(=O)COc3ccccc3)cc2)CC1,1.6,-4.8,0.8,8.1,11.4,7.7
O=C(COC(=O)Cc1ccc(Cl)cc1)NC1CCCC1,0.7,·,9.5,12.4,26.4*,5.0
N#Cc1cccc(S(=O)(=O)NNC(=O)C23CC4CC(CC(C4)C2)C3)c1,9.4,·,25.6*,2.6,5.3,·
CSCCC(NS(=O)(=O)c1ccc(C)cc1)C(=O)Nc1ccc(C)cn1 (centres undefined),-3.4,2.3,2.3,0.9,0.1,0.8
CC(Sc1nn(-c2ccc(F)cc2)c(=S)s1)C(=O)c1c(N)n(C)c(=O)n(C)c1=O (centres undefined),1.4,-2.8,2.8,6.6,29.8*,-3.1
Clc1ccccc1/C=C/c1ccnc2ccccc12,5.0,2.5,2.7,-0.9,30.6*,-14.3
COc1ccc(S(=O)(=O)N2CCOCC2)cc1NC(=O)COC(=O)CC1CC2CCC1C2 (centres undefined),3.2,·,3.9,7.6,20.9,·
FC(F)Oc1ccc(N=C2SCC3CCCCN23)cc1 (centres undefined),13.1,1.5,0.8,6.9,32.8*,1.4
CCOC(=O)c1cccc(C2=CC(=O)C[C@H](c3ccc(Cl)cc3)C2)c1,-1.3,·,7.0,-5.9,-0.5,6.1
COc1ccc(-c2cn3cccnc3n2)cc1F,-0.3,1.7,-1.2,3.9,3.9,6.8
CCC(C)c1c(N)n(S(=O)(=O)c2ccc(C)cc2)oc1=O (centres undefined),-1.7,·,41.8*,2.4,·,·
N#CC1=C(N)Oc2cc(N)ccc2C1c1ccsc1 (centres undefined),7.0,-0.8,1.4,2.2,14.9,-11.2
O=C(COC(=O)CNC(=O)c1ccco1)Nc1ncc(Cl)cc1Cl,3.8,·,3.4,1.7,-6.4,-3.0
COc1cccc(/C=N/NC(=O)N/N=C/c2cccc(OC)c2O)c1O,7.9,5.1,2.4,10.6,6.7,-33.7
C/C(=N/NC(=O)c1ccncc1)c1ccccc1,1.4,3.1,3.3,-7.5,2.4,7.3
O=c1c2cc(Br)ccc2[nH]c(=S)n1Cc1ccccc1,9.8,-16.1,7.9,0.7,26.0*,-10.1
CC(C)(C)c1cc(=O)[nH]c(SCc2ccccc2Cl)n1,4.5,-3.1,12.0,15.7,26.9*,-1.2
N#C/C(=C/c1cn[nH]c1-c1ccc(Br)cc1)C(=O)O,18.2,2.9,30.5*,8.2,8.8,0.8
CC1(OC(=O)c2ccc(Cl)nc2)C(=O)C=C2C=C(c3ccc(C#N)cc3)OC=C2C1=O (centres undefined),·,12.1,·,·,41.6*,12.4
O=C(Oc1ccc(N(C(=O)c2ccncc2)S(=O)(=O)c2ccc(Cl)cc2)cc1)c1ccncc1,7.7,-2.5,28.9*,-3.6,6.8,-3.0
Cc1[nH]c2ccccc2c1/C=N/NC(=O)c1cc(-c2ccncc2)nc2ccccc12,10.7,16.1,7.7,-6.4,15.5,26.5*
Cc1ccc(S(=O)(=O)Nc2cccc(-c3cn4ccsc4n3)c2)cc1,2.3,-1.7,6.1,-8.6,-0.2,1.8
O=C(NC1CCCC1)c1ccc(CNc2c(N3CCOCC3)c(=O)c2=O)cc1,-1.8,1.1,-2.7,3.5,-4.0,2.6
O=C(CCNC(=O)C1CCN(S(=O)(=O)c2ccccc2)CC1)Nc1cccc(C(F)(F)F)c1,-2.6,0.0,2.5,6.0,5.7,10.6
CCCCn1c(N)c(N(CCOC)C(=O)C2CCN(c3ncnc4sc(C)c(C)c34)CC2)c(=O)[nH]c1=O,4.6,-0.6,-1.0,4.9,2.6,0.3
O=C(c1cccs1)N1CCC(c2nc3c(nnn3Cc3ccccc3Cl)c(=O)[nH]2)CC1,6.7,-0.7,2.6,7.2,8.6,28.1*
COC(=O)c1ccc(C(=O)N2CCCC(Nc3ccc(C(C)C)cc3)C2)nc1 (centres undefined),11.6,-0.4,24.7*,0.1,7.1,-9.6
COC(=O)c1ccc2c(c1)SC1=C(CCCC1=O)N2,16.6,17.8,20.8,26.1,18.0,28.8*
CC1(OC(=O)C2CCCC2)C(=O)C=C2C=C(C3CC3)OC=C2C1=O (centres undefined),·,2.8,·,·,25.9*,5.1

# Screening data (PubChem BioAssay)
